Laboratory results published in PubChem BioAssay.
The source made the active and inactive calls.

Legend:
[1] = tested on: Human papillomavirus type 1a protein E7 (residues 44-93); assay: HPV1a E7 fragment binders on microarrays, primary screen, biochemical, small-molecule microarray, residues 44-93, 635 nm fluorescence (AID 1108); settings: small-molecule microarray binding, fluorescence 635 nm; higher = more signal;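 note: E7 fragment applied at 1 µg/mL in TBST for 1 h at 4 C; score combines spot fluorescence with its signal to noise ratio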
[2] = modulators of HCV replicon luciferase signal, primary screen, HCV replication inhibitor project, Huh7 cells, luciferase reporter (AID 1109); settings: 48 h, higher = more signal;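 note: huh7 hepatoma cells harbouring a luciferase neomycin HCV replicon reporter; luciferase luminescence as measure of HCV replicon replication; test concentration not given here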
[3] = target: Left-right determination factor 2 (Homo sapiens) (UniProt O00292); assay: LEFTY2 binders on small-molecule microarrays, primary screen, biochemical, small-molecule microarray, 635 nm fluorescence scan (AID 1110); settings: LEFTY2 binding, higher = more signal
Chain of Left-right determination factor 2 (Homo sapiens) (O00292 whole entry, looked up): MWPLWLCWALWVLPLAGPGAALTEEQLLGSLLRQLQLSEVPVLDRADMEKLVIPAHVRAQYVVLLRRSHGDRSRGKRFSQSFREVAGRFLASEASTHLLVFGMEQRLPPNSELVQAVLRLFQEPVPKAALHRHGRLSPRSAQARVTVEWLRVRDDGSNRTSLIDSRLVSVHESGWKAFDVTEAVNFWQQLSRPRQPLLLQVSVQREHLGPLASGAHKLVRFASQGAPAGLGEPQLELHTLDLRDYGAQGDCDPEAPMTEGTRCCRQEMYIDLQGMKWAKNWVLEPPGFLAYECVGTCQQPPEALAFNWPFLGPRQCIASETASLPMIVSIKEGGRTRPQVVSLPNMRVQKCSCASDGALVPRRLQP

[4] = target: Calmodulin-1 (Homo sapiens) (UniProt P0DP23); assay: CALM1 binders on microarrays, EGTA buffer, profiling panel, biochemical, small-molecule microarray, Cy5-labelled CALM1 (AID 1111); settings: Cy5-CALM1 binding fluorescence, higher = more signal;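 note: labelled calmodulin applied in Tris saline Tween buffer holding calcium plus EGTA and DTT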
[5] = target: Calmodulin-1 (Homo sapiens) (UniProt P0DP23); assay: calcium-bound CALM1 binders on microarrays, profiling panel, artefact control for SMM control-protein annotation, biochemical, small-molecule microarray, Cy5-labelled CALM1, plus calcium (AID 1112); settings: Cy5-CALM1 binding fluorescence, higher = more signal;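 note: score merges spot fluorescence with signal to noise from triplicate slides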
[6] = small-molecule microarray binders of probe aWnt5a, primary screen, biochemical, biotinylated probe, 635/667 nm fluorescence (AID 1113); settings: higher = more signal;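 note: score merges 667 nm fluorescence intensity with signal-to-noise per printed feature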
[7] = small-molecule microarray binders of probe aShh, primary screen, biochemical, biotinylated probe, 635/667 nm fluorescence (AID 1114); settings: higher = more signal;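 note: probe is biotin-labelled aShh protein from a stem cell growth factor screen; measures binding of labelled protein to compounds printed on the slide; score merges feature fluorescence at 667 nm with signal-to-noise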
[8] = small-molecule microarray binders of probe aNog, primary screen, biochemical, biotinylated probe, 635/667 nm fluorescence (AID 1115); settings: higher = more signal;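 note: probe is biotinylated aNog protein used at 0.15 µg/mL for 1 h at 4 C; z-score combines 667 nm fluorescence of each spot with its signal to noise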
[9] = target: Torsin-1A-interacting protein 1 (Homo sapiens) (UniProt Q5JTV8); assay: LAP1 binders from COS7 cell lysate, primary screen, small-molecule microarray, 635/667 nm fluorescence (AID 1116); settings: COS7-hLAP1 lysate binding, 635 nm fluorescence, higher = more signal
Chain of Torsin-1A-interacting protein 1 (Homo sapiens) (Q5JTV8 whole entry, looked up): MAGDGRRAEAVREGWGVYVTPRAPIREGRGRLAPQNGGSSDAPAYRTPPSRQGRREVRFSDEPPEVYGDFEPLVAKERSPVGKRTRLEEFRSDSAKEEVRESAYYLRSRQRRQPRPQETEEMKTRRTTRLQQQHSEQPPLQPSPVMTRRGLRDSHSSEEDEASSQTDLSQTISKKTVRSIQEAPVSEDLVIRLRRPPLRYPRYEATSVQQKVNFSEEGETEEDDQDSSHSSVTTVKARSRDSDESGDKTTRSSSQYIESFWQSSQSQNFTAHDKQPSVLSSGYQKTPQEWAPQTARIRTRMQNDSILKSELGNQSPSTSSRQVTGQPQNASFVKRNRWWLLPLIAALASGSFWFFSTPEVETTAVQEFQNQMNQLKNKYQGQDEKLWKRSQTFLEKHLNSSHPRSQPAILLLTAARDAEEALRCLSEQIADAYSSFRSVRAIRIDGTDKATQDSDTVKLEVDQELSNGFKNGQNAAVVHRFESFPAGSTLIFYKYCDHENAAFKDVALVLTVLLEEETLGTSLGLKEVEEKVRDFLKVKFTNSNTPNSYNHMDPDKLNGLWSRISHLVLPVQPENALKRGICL

[10] = target: Alpha-bungarotoxin (Bungarus multicinctus) (UniProt P60615); assay: alpha-bungarotoxin binders on microarray, profiling panel, artefact control for SMM control protein annotation, biochemical, small-molecule microarray, Alexa647 label, 635/667 nm fluorescence (AID 1117); settings: alpha-BTX-A647 binding fluorescence, higher = more signal
Chain of Alpha-bungarotoxin (Bungarus multicinctus) (P60615 whole entry, looked up): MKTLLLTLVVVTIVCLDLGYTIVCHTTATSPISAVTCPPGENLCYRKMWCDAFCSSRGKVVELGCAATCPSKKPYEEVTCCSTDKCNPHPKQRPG

Albumin (Bos taurus) = Albumin (Bos taurus) (UniProt P02769); assay: bovine serum albumin binders on microarray, profiling panel, artefact control for SMM control protein annotation, biochemical, small-molecule microarray, Alexa647 label, 635/667 nm fluorescence (AID 1118); settings: BSA-A647 binding, fluorescence 635 nm, higher = more signal;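 note: score merges 667 nm emission intensity and signal-to-noise per printed compound spot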
Chain of Albumin (Bos taurus) (P02769 whole entry, looked up): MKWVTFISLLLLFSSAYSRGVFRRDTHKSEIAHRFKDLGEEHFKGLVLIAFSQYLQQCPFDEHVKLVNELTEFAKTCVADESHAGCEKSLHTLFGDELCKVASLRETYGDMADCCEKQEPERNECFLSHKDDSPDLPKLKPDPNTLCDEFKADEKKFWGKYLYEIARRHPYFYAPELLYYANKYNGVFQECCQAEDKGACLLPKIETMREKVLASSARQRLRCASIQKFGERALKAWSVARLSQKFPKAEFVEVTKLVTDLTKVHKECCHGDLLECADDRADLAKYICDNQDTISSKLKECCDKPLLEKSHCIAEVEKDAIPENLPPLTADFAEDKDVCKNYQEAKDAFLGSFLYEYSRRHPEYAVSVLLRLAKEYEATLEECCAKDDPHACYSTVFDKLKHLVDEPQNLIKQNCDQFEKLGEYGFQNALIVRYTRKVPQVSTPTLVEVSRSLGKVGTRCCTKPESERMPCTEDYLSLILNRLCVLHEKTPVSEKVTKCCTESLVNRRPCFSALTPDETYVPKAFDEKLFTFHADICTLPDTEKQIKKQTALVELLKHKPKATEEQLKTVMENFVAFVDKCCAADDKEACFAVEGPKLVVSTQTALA

[11] = small-molecule microarray binders of probe aXIP, primary screen, biochemical, NeuroSMM set, 635/667 nm fluorescence (AID 1119); settings: higher = more signal, called active from +8 up or from −8 down;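 note: probe is the protein aXip251-270 applied at 1 µg/mL to compound-printed slides; binding of probe to printed compounds measured as 667 nm fluorescence plus signal to noise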
[12] = small-molecule binders of probe aNOTCH3, primary screen, biochemical, small-molecule microarray, 635/667 nm fluorescence (AID 1120); settings: higher = more signal;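 note: probe is a biotin-tagged antibody raised against NOTCH3 rather than NOTCH3 protein; score merges spot fluorescence near 667 nm with spot signal to noise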
[13] = small-molecule binders of probe aNOTCH2, primary screen, biochemical, small-molecule microarray, 635/667 nm fluorescence (AID 1121); settings: higher = more signal;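 note: score merges feature fluorescence read at 667 nm with its signal to noise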
[14] = target: Carbonic anhydrase 2 (Homo sapiens) (UniProt P00918); assay: CAII small-molecule binders, profiling panel, biochemical, small-molecule microarray, Alexa647-labelled CAII (AID 1122); settings: CAII-A647 binding fluorescence, higher = more signal
[15] = COS7 lysate on small-molecule microarray, probe aHis, 635 nm (AID 1123); settings: COS7 cell lysate, fluorescence, higher = more signal;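 note: z-score combines 667nm fluorescence intensity with signal-to-noise per printed compound spot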
[16] = compound binding in COS7 lysate, probe aLAP1, primary screen, cell lysate, small-molecule microarray (AID 1124); settings: probe aLAP1, fluorescence, higher = more signal;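 note: lysate comes from COS7 cells expressing LAP1 and is applied at 0.3 µg/mL; score merges spot fluorescence near 667 nm with signal-to-noise over triplicate slides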
Sam68 (KHDRBS1) = assay: Sam68 small-molecule binders, primary screen, biochemical, small-molecule microarray, 635 nm fluorescence (AID 1125); settings: small-molecule microarray binding, higher = more signal;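 note: score merges 667 nm channel intensity with signal to noise over triplicate slides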
[17] = tested on: Chordin-like protein 2 (CHRDL2); assay: CHRDL2 small-molecule binders, primary screen, biochemical, small-molecule microarray, 635 nm fluorescence (AID 1126); settings: small-molecule microarray binding, fluorescence 635 nm; higher = more signal;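 note: printed compound slides probed with Chrdl2 protein at 4 µg/mL for 1 h at 4 C; score merges 667 nm emission intensity with signal to noise over three replicate slides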
[18] = target: Concanavalin-A (Canavalia ensiformis) (UniProt P02866); assay: ConA small-molecule binders, primary screen, artefact control for SMM control protein annotation, biochemical, small-molecule microarray, Alexa647 label, 635 nm (AID 1127); settings: ConA-A647 binding fluorescence, higher = more signal;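 note: z combines 667 nm emission intensity with signal-to-noise across three replicate slides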
Chain of Concanavalin-A (Canavalia ensiformis) (P02866 whole entry, looked up): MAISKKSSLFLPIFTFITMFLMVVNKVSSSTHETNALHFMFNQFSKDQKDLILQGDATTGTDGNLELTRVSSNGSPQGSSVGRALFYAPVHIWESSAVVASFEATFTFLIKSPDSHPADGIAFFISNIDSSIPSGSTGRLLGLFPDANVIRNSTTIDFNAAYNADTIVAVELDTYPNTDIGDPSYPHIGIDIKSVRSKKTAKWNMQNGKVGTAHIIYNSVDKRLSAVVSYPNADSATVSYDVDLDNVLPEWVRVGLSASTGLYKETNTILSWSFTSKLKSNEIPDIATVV

Compound | composite z-score [1] | z-score [2] | composite z-score [3] | composite z-score [4] | composite z-score [5] | composite z-score [6] | composite z-score [7] | composite z-score [8] | composite z-score [9] | composite z-score [10] | composite z-score (Albumin (Bos taurus)) | composite Z-score [11] | composite z-score [12] | composite z-score [13] | composite z-score [14] | composite z-score [15] | composite z-score [16] | composite z-score (Sam68 (KHDRBS1)) | composite z-score [17] | composite z-score [18]
CO[C@@H]1COC(=O)[C@H](C)NC(=O)CC=C[C@@H](C)[C@H](NS(=O)(=O)c2ccc(C)cc2)COC(=O)CC=C[C@@H]1C | -0.232 | 0.108 | 0.46 | -0.356 | -0.239 | -0.0718 | -0.138 | -0.246 | 0.117 | -0.573 | -0.471 | 0.237 (inactive) | 0.0066 | -0.0554 | -0.185 | 0.0657 | -0.319 | -0.354 | -0.0932 | -0.809
O=C1c2ccccc2[C@](Cc2ccccc2I)(C(=O)O)[C@H](c2ccc(CO)cc2)N1C1CCCCC1 | 1.02 | -1.33 | 0.15 | 1.61 | 0.487 | -0.0203 | -0.018 | 0.213 | 1.5 | 1.53 | 0.823 | 0.222 (inactive) | 0.447 | -0.0708 | 0.739 | 3.57 | 0.589 | 1.3 | -0.423 | 1.21
O=C(CS)NCCCCCNC(=O)[C@H]1C[C@H]2C(=O)N3CCC[C@H]3C(=O)N2[C@H]1c1ccc(O)cc1 | -0.295 | 0.0187 | 0.679 | 1.45 | 1.22 | -0.197 | 0.046 | -0.0207 | 2.97 | -1.3 | -1.54 | -0.17 (inactive) | -0.229 | -0.0304 | 0.729 | 0.0961 | 1.23 | -0.305 | 0.641 | -0.736
C=CCC(OC(C)=O)[C@@H]1[C@@H](N(Cc2ccc(-c3ccccc3)cc2)C(=O)c2ccc(C)cc2)c2cc(OCCCO)ccc2N1C(=O)c1ccc(-c2ccccc2)cc1 (stereo not given in full) | -0.0852 | -0.13 | 0.181 | 0.218 | 1.22 | -0.101 | 0.0611 | 0.15 | 0.116 | 0.523 | 0.101 | 0.451 (inactive) | -0.0933 | -0.0664 | -0.102 | 0.23 | 0.232 | -0.0015 | -0.0151 | -0.925
O=C1C2C=CC(C(O)Cc3ccccc3)N(Nc3ccc([N+](=O)[O-])cc3)C2C(=O)N1c1ccccc1 (stereo not given) | 0.508 | -0.531 | 0.0886 | 0.417 | 0.426 | 0.159 | 0.203 | 0.905 | 0.937 | 0.307 | 0.944 | -0.205 (inactive) | 0.357 | 0.401 | 0.759 | 1.02 | 0.517 | 0.719 | 0.709 | 0.185
O=[N+]([O-])c1ccc(C[n+]2ccc3ccc(O)cc3c2)o1 | -0.0611 | -0.95 | -0.0338 | 1.01 | 0.287 | -0.0435 | 0.673 | -0.206 | -0.314 | 2.53 | 0.895 | 0.14 (inactive) | 0.0736 | -0.0746 | 0.64 | 0.466 | 0.98 | 0.534 | 0.0197 | 1.11
